In PubChem BioAssay AID886 (National Center for Advancing Translational Sciences (NCATS), 2007):
Where “and” joins values, the source holds several entries; their conditions need not be identical. Equal values may be shown once. The whole screen tested about 73,000 compounds, of which about 2,500 (3.4%) were called active. Another 7% or so got no clear call; they are omitted. This is one part of a sample in which actives are shown more often than they occur. Values without a mark were called inactive. The call rests on the fitted dose curve; in most records, active means well fitted inhibition curve with a large enough effect; inconclusive means small, poorly fitted or top-dose-only effect; inactive means no such curve, though single readings can be large or run the other way.

molecular target: 3-hydroxyacyl-CoA dehydrogenase type-2 (Homo sapiens) (UniProt Q99714); test: qHTS Assay for Inhibitors of HADH2 (Hydroxyacyl-Coenzyme A Dehydrogenase, Type II); conditions: recombinant HADH2, NADH fluorescence, beta-hydroxybutyryl-CoA; series mostly up to 57.1 µM; activity change, negative = inhibition: at the top concentration; further: nearly all actives have a fitted effect of over 60% in size
Sequence (Q99714 whole entry, looked up): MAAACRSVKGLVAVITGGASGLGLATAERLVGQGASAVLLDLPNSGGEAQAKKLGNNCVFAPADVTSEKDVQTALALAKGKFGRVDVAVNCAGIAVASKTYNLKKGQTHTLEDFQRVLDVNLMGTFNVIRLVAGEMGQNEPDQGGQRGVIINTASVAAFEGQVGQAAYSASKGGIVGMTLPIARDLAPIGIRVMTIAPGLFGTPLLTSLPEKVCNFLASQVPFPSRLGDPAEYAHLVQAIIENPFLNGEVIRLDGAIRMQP
Sequence (Q99714 whole entry, looked up): as above
Source text: Assay Overview: NIH Molecular Libraries Screening Centers Network [MLSCN] NIH Chemical Genomics Center [NCGC] Structural Genomics Consortium [SGC] Grant Number: None HADH2: Hydroxyacyl-Coenzyme A dehydrogenase, type II, was supplied by researchers at the Structural Genomics Consortium, Oxford University lab (PI Udo Oppermann). The mitochondrial enzyme 17-hydroxysteroid dehydrogenase type 10 (HSD17-10) previously classified as type II hydroxyacyl-CoA dehydrogenase (HADH2) catalyzes the NAD+ dependent oxidation of a variety of substrates including acyl-CoAs, androgens and neurosteroids as well as bile acids(Shafqat N, Marschall HU, Filling C, et al. Biochemical Journal. 2003;376(Pt 1):49-60). The role in neurodegeneration by binding to amyloid-peptide led to its identification (Oppermann UC, et al FEBS Letters. 1999;451(3):238-242 and Yan SD, et al. Nature. 1997;389(6652):689-695), and mutations in its gene appear to be causative for 2-methyl-3-hydroxybutyryl-CoA dehydrogenase deficiency (Ofman R, et al. American Journal of Human Genetics. 2003;72(5):1300-1307). The enzyme was produced by E.coli fermentation as His-tagged recombinant for the purpose of X-ray structure determination, and had been mass-spectrometry characterized. Inhibition of HADH2 activity was screened by utilizing beta-hydroxybutyryl coenzyme A as an electron donor and NAD+ as an electron acceptor/cofactor. An increase in the fluorescence intensity due to conversion of NAD+ to NADH was used to measure the enzyme activity.
Assay Protocol: Buffer: 100 mM Tris-HCl pH 9.0, containing 0.01 % Tween-20. Reagents/Controls: Buffer in columns 3 and 4 as negative control (no enzyme). Substrate/cofactor solution: 1 mM NAD+ and 90 uM beta-hydroxybutyryl coenzyme A (Sigma-Aldrich, St. Louis, MO) final concentrations dispensed throughout the plate. Enzyme: 20 nM HADH2 final concentration in columns 1, 2, 5-48. Column 1 is neutral (100% activity). Column 2 contained titration of apomorphine (Sigma-Aldrich, A 4393, PubChem CID 2215, top concentration 500 uM, then 1:2 dilution in duplicate) Assay Steps: Three uL of enzyme were dispensed to 1536-well Greiner black solid bottom plates. Compounds and controls (23 nL) were transferred via Kalypsys PinTool. The plates were incubated for 15 min at room temperature, and then 1 uL of substrate/cofactor solution was added to start the reaction. The plates were immediately transferred to and read every 30 seconds for 4 min on ViewLux High-throughput CCD imager (Perkin-Elmer) using 360 nm excitation and 450 nm emission fluorescence protocol. The fluorescence intensity difference between the last and the first time points was used to compute reaction progress.
On the % scale 0 is the no-effect control and ±100 the full control effect; potency means the concentration at half of the fitted maximal effect.

Row | SMILES | activity change, negative = inhibition | Potency
1 | CO/N=C\[C@@H](C)[C@H](OCc1ccccc1)C(C)C | 2.33% [at 11.4 µM] | 
2 | COC(=O)[C@@]1(Cc2ccccc2)[C@H]2c3cc(C(=O)N(C)C)n(CCSCCO)c3C[C@H]2CN1C(=O)c1ccccc1 | 6.25% | 
3 | CC(=O)N1CCC2(CC1)CCN(c1ccncc1)CC2 | -5.97% | 
4 | Oc1ccc(O)c2c(O)cccc12 |  | 1.26 µM (active)
5 | COC(=O)[C@@]1(Cc2ccc(OC)cc2)[C@H]2c3cc(C(=O)N4CCCC4)n(Cc4ccc(C(F)(F)F)nc4)c3C[C@H]2CN1C(=O)c1ccccc1 | 3.4% | 
6 | CC(C)N(CCNC(=O)c1ccc(-n2c(=O)c(=O)[nH]c3ccccc32)cc1)C(C)C | -0.507% | 
7 | FC(F)(F)c1cc(-c2ccco2)nc(N2CCOCC2)n1 | 1.09% | 
8 | CC(C)CSC[C@@H]1O[C@H](n2cnc3c(N)nccc32)[C@H](O)[C@@H]1O | 7.39% [at 11.4 µM] | 
9 | COc1ccc(-c2nc3cnc(OC)nc3n(Cc3ccc(F)cc3)c2=O)cc1 | 2.45% | 
10 | COc1ccccc1-c1nc(NCc2cccs2)c2ccccc2n1 | -23.6% | 
11 | COC(=O)c1cccc(NC(=O)CSc2nc(C)cc(=O)[nH]2)c1 | -17.2% | 
12 | COc1cc(NC(=O)N2CCOCC2)cc(OC)c1 | 5.67% | 
13 | N#CC1=C(N)Oc2cc(O)ccc2C1C1CCCCC1 (stereo not drawn) | 0.41% | 
14 | Cc1ccc(OCC(=O)Nc2ccc(-c3nc4ncccc4o3)cc2)cc1 | -29.8% | 
15 | O=C(NCCc1ccc(Cl)cc1)C1CC(=O)N(C2CCCCC2)C1 (stereo not drawn) | 3% | 
16 | CCOc1c(OC)cc(C2C(C#N)=C(N)Oc3n[nH]c(-c4ccncc4)c32)cc1OC (stereo not drawn) |  | 10 µM (active)
17 | C[C@]12C=CC(=O)C=C1CC[C@@H]1[C@@H]2C(=O)C[C@@]2(C)[C@H]1CC[C@]2(O)C(=O)CO | 7.63% | 
18 | Cc1cccn2c(=O)c3cc(C(=O)NCc4ccccn4)n(C)c3nc12 | 27.5% | 
19 | CCOC(=O)c1sc(=S)n2c1[nH]c(=O)c1ccc(C(=O)OC)cc12 |  | 1 µM (active)
20 | Cc1ccc2nc(CC(=O)c3ccc4ccccc4c3)c(=O)[nH]c2c1 | 11.5% [at 11.4 µM] | 
21 | Cc1nc(C)c(C(=O)Nc2cccc(C)c2C)o1 |  | 10 µM (active)
22 | CC(C)C[C@@H](CC(=O)N[C@@H](CCC(=O)O)CC(=O)O)NC(=O)[C@@H]1CCCC[C@H]1NC(=O)C[C@@H](NC(=O)C[C@H](CO)NC(=O)[C@@H]1CCCC[C@H]1N)C(C)C | -24.3% | 
23 | CCCn1c(=NC(C)=O)c(C(=O)OCC)cc2c(=O)n3ccccc3nc21 |  | 31.6 µM (active)
24 | O=C(NCc1ccccn1)c1ccc2nc(-c3ccco3)c(-c3ccco3)nc2c1 |  | 5.01 µM (active)

Row | SMILES | activity change, negative = inhibition | Potency
25 | O=C(c1cc(C(F)(F)F)cc(C(F)(F)F)c1)N1CCC2(CC1)CN(c1ccncc1)C2 | -2.98% | 
26 | Cc1cnc(CNc2ncncc2-c2ccccc2Cl)cn1 | -29.7% | 
27 | N[C@H](C(=O)O)c1ccc(C(=O)O)c(O)c1 |  | 31.6 µM (active)
28 | CC(C)=CCC/C(C)=C/CO/N=C1/C[C@@H](O)[C@@H](O)[C@@H]2[C@@H]3C(=O)N(C(C)(C)C)C(=O)[C@H]3CC[C@H]12 | 2.13% [at 11.4 µM] | 
29 | O=c1oc2cc(O)ccc2cc1-c1ccc(F)cc1 | 15.3% | 
30 | C[C@@H]1C[C@H]2[C@@H]3C[C@H](F)C4=CC(=O)C=C[C@@]4(C)[C@]3(F)[C@H](O)C[C@]2(C)[C@@]1(O)C(=O)CO | 1.79% [at 25.6 µM] | 
31 | COc1ncc2nc(-c3ccc(Cl)cc3)c(=O)n(-c3ccccc3)c2n1 | 0.99% | 
32 | O=C(Cn1ccc(=O)[nH]c1=O)Nc1ccc(C(=O)O)c(O)c1 | -10.7% [at 11.4 µM] | 
33 | CCCCC[C@H](O)CCCC(=O)O | 0.156% | 
34 | O=C(COC(=O)c1ccc(Oc2ccccc2)cc1)Nc1nnc(-c2ccccc2)o1 | 2.91% | 
35 | O=C(O)/C(=C/c1c(C(=O)O)[nH]c2cc(Cl)cc(Cl)c12)c1ccccc1 | -3.85% | 
36 | CCCC(Cl)CCCC(Cl)CCC(Cl)CCC(Cl)CCC(Cl)CCCC(Cl)CCC (stereo not drawn) | 0.0337% | 
37 | CCn1c(SCC(=O)NCC2CCCO2)nc2cc(S(=O)(=O)N3CCCCC3)ccc21 (stereo not drawn) | -5.2% | 
38 | CCOC(=O)c1[nH]c2ccc(OC)cc2c1NC(=O)N1CCOCC1 |  | 25.1 µM (active)
39 | COc1ccc(N)c(OC)c1 | -0.0513% | 
40 | COC(=O)C1(C)C=CCN1C(=O)c1ccccc1 (stereo not drawn) | 5.4% | 
41 | O=C1C[C@@H](O)[C@@H](O)[C@H]2[C@@H]3C(=O)N(Cc4ccc5c(c4)OCO5)C(=O)[C@@H]3CC[C@H]12 | -4.62% [at 11.4 µM] and -11.5% [at 11.4 µM] | 
42 | O=c1[nH]nc(Cc2ccccn2)c2ccccc12 | -3.94% | 
43 | Cc1cc(N2CCCCC2)nc2ccc(Cc3ccc4nc(N5CCCCC5)cc(C)c4c3)cc12 | 1.3% [at 11.4 µM] | 
44 | CC(=O)Oc1cccc(N2C(=O)C3CC=C(Cl)CC3C2=O)c1 (stereo not drawn) | -2.48% | 
45 | O=C1C(c2ccccn2)=[N+]([O-])c2ccccc21 | -27.4% | 
46 | CCCC[C@@H]1C[C@H]1C(NC(=O)c1ccco1)c1ccc(C(=O)OC)cc1 (stereo partly drawn) | -7.3% | 
47 | O=C(O)c1c(Br)c(Br)c(Br)c(Br)c1C1c2ccc(O)cc2Oc2cc(O)ccc21 |  | 1.58 µM (active)
48 | O=c1c(-c2ccccc2)coc2c(CN3CCOCC3)c(O)ccc12 | -0.694% | 
